# Assays:
# Test in all cases: PBM binding z-score (relative to random genomic background probes); higher = stronger binding; sequences stand for … in GC…GCGATTGACAGCGTAGAATGAAGG
# [1] = system: RARb homodimer (NR concentration 270 nM)
# Outline: (§1)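 Each nuclear receptor dimer, without ligand, was incubated for 1 h on custom Agilent 4×180K protein-binding microarrays. Binding was detected with antibodies against each partner (one per run), and scanned fluorescence was regression-normalized. The binding z-scores are referenced to random human genomic background probes.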
# [2] = system: RARg:RXRa (NR concentration 270 nM, RXRa partner concentration 90 nM)
# Outline: as §1
# [3] = system: RARg homodimer (NR concentration 270 nM)
# Outline: as §1
# [4] = system: RXRa DBDmut IVT, anti-RXR (DBD mutation: RXRa K156A/R161A, NR concentration 90 nM)
# Outline: as §1
# [5] = system: RXRa homodimer (NR concentration 180 nM)
# Outline: as §1
# [6] = system: THRa:RXRa (NR concentration 90 nM, RXRa partner concentration 90 nM)
# Outline: as §1
# [7] = system: THRa homodimer (NR concentration 90 nM)
# Outline: as §1
# [8] = system: VDR homodimer (NR concentration 270 nM)
# Outline: as §1
Sequence,PBM binding z-score [1],PBM binding z-score [2],PBM binding z-score [3],PBM binding z-score [4],PBM binding z-score [5],PBM binding z-score [6],PBM binding z-score [7],PBM binding z-score [8]
GCTGCTAGGTCAACTGATGGTCAGCCAAAGCTCG,3.68,5.01,5.1,1.7,2.89,2.86,0.852,-0.263
GCTAGTTGGTCAGTAAAAGGTCTCACACCGGTCG,1.45,0.572,0.449,-0.133,0.172,0.0932,0.0808,-0.174
TCTGGTAGATCAGCAGGTTAAGAAAGCTGGCCAA,-0.132,-0.135,-0.628,0.128,0.256,0.0552,-0.418,-0.56
CGAACGAGGGCATGAGTTGAAAGCAAATGCCGAT,0.836,1.52,1.57,2.22,1.19,1.37,-0.313,1.57
ATCTCTAGGTACAGATAGTTCAGTGAATGCAAAT,0.913,0.74,0.847,1.17,0.198,0.432,0.0409,1.65
CAAACAGGGTCAGCTAGGCCAGAGTAGGGACGGC,3.2,4.72,4.56,1.83,4.56,2.94,0.733,1.44
TCCTATAGGTAATACAGGTGAAAGTCGGCATCTA,0.461,0.471,0.243,1.05,0.757,0.883,0.298,-0.333
CCAACTAGGTCAAGAGGTCAAAGTCCGCTTCCCG,5.51,8.12,7.31,2.99,8.12,4.24,2.47,4.94
TAGCCTAGGTCATTGGGCCTGTATAGTACGCATC,2.84,3.78,4.29,1.59,3.33,2.74,0.697,1.12
TCTAGCAGGCCAGAGGGTCACTAAAGAGGTACGG,2.52,2.5,2.05,-0.16,2.02,1.39,-0.413,0.287
GCGAATGGGGCATCAGCAGGTTACCATAACTTAA,0.462,0.664,0.351,0.119,0.257,0.795,0.03,-0.224
AGAATGAGGTTGCCAAAGATCAGGGAAACGCTTG,-0.195,0.266,0.336,0.261,0.9,0.855,-0.384,-0.0161
ATCGAGAGGTCGAAGGTGAGTATACCCACCCGAA,1.46,3.28,2.62,1.02,4.3,1.82,-0.366,0.783
CCTACTCGGCCATTCAGAGGTCATTGATCATATG,4.19,4.17,3.64,2,3.59,3.32,1.99,4.02
CAAACTAAGTCACAGAGGTCAAAGTCCGTGCGTA,4.47,5.34,4.96,2.26,5.91,3.71,1.87,4.45
ATCGAAAGGTCGACGGGGTGAGTATACACCGTTT,3.14,4.6,4.63,1.61,5.07,3.57,0.568,1.7
TAGCCTAGGTCATTGGGCCAGTAGAGTACGCATC,3.11,3.83,4.04,1.34,2.79,2.88,0.722,1.3
GCGACTGGTGCAAAGCAGGTTACCATAAGGTTGG,0.217,-0.209,-0.317,-0.409,0.0236,1.93,-0.397,-0.448
ATATGTAGGTTAAGTGTCATTCAGGTTGGTTCGC,2.02,1.53,1.47,1.1,1.9,1.58,1.08,1.53

Sequence,PBM binding z-score [1],PBM binding z-score [2],PBM binding z-score [3],PBM binding z-score [4],PBM binding z-score [5],PBM binding z-score [6],PBM binding z-score [7],PBM binding z-score [8]
TGAATGAGGTTAAAGACCAGGGAACGTGGCGTCG,0.539,1.91,0.92,0.895,2.95,2.14,0.297,0.179
CCTACTGGGCCAAAGGTCATTGATTCCAATGCTC,4.66,5.94,4.86,1.43,7.21,3.33,0.631,2.09
GCGACTGTGGCAAAGCAGGTTACCATAAGGTTGG,0.168,-0.101,-0.193,-0.432,0.102,1.22,-0.306,-1.03
ACTAGCTGGTCAGCTGAGGTCACACACAATTCGG,4.27,4.27,4.18,0.848,4.03,5.12,4.71,3.25
CCTCGAAGGACAGAAGGTCAGAGCTGTCCGCTTT,3.54,3.21,2.98,0.128,1.76,1.62,0.0154,0.121
ACTAGCAGGCCAAGTTTGGGTGACTCAAACAAAG,0.251,0.0882,-0.216,-0.308,-0.222,0.796,-0.161,-0.571
TAGCCTAGGTCAGATCGGGCCATTATACGCTATA,2.15,2.48,3.68,-0.0922,1.36,4.25,0.543,-0.154
CCTGCTAGGTCAATGGTTAGCTAAAGCAGCTCGC,2.6,3.3,3.9,1.65,1.78,2.11,0.48,-0.158
AGAATGTGGTTATTAAGATCAGGGAATTGCGGTC,0.199,-0.113,0.223,-0.0893,0.0791,0.147,0.17,0.201
ATAAGTAGGTTATCGGGTCATTCAGTTTGCGCAT,3.12,3.44,2.43,1.57,3.55,3.29,2.93,4.49
GATACAGGGACAGCTAGAGGCCAGAGTATGGAAA,0.97,0.522,1.01,-0.496,0.185,0.508,0.191,-0.0729
CGAACTAGGCCAGAACAGGACAGTGAAGGATGAT,0.156,0.158,0.409,0.019,0.291,0.634,-0.576,-0.245
CCTCGGAGGACAGAAGGTCCGAGCTGTCCGCTTT,-0.0245,-0.392,-0.0646,0.0399,-1.02,-0.359,-0.311,0.0219
CAAACTAGGACACGAAAGGTCAAAGTCGAATGAC,4.86,5.9,5.66,1.45,6.74,4.08,1.94,2.91
CAGCCTACGTCAGGGCCAGTATAGGAGGAACGTT,-0.0418,-0.371,-0.021,-0.885,-0.169,-0.415,-0.292,-0.285
TCTTGTAGATCAAAGATTAAGAAAGCCGAAGCCT,-1.12,0.0193,-0.33,0.517,0.241,-0.201,-0.962,-0.417
TTACCAAGGTGAGCTGAGGTCGTCGATCCAACTC,1.49,1.37,1.36,-0.22,1.75,4.74,2.4,1.02
CCTACTGGCCCACGAAAGGTCATTGATTCAGTGA,4.47,4.32,3.95,0.693,4.79,3.02,1.16,2.69
TCCTATAGGTAAACAGGTGAAAGTCCGTAAGTTA,0.829,0.269,0.132,1.06,0.667,0.77,0.418,0.275

Sequence,PBM binding z-score [1],PBM binding z-score [2],PBM binding z-score [3],PBM binding z-score [4],PBM binding z-score [5],PBM binding z-score [6],PBM binding z-score [7],PBM binding z-score [8]
CCTATTAGTTGACCATAAGGGCAAACGAAGCTCG,1.93,1.48,1.31,0.782,0.751,1.72,1.08,1.01
CGTCCAAGGTCAAGGTTAGTGAAAGAGACTCGAA,4.33,5.94,6.75,3.28,5.75,3.98,2.66,1.85
CCTACTGGGCCATTCAGTGGTCATTGATCATATG,0.199,0.241,0.159,-0.408,-0.279,-0.329,-0.878,-0.288
GCTACCAGGCCATTTGGGTCACTCAATGACGGGC,2.15,1.21,1.57,0.386,0.86,2.21,1.39,0.491
TCTCGGAGGACACGAAGGTCTGAGCTTTCCAGAG,0.657,0.331,1.01,0.323,-0.0356,1.12,0.262,-0.384
CTACCAAGGTGAACAAGGCCGTTGATTACTATTC,0.956,0.749,0.894,0.53,0.695,2.18,1.08,0.0898
CGTCCAAGGTCAGCAGGCCAGTGAAAGCGACGTG,4.1,5.07,5.77,2.47,3.86,3.74,1.89,1.25
AATTCAGGGTCATCGTAGGCCAGAGTACGCACAG,3.87,6.21,5.46,3.82,7.13,4.78,2.24,4.01
CCAGACAGGTGAGAGGGTAACTCAGCCTCGATTA,1.02,0.576,0.626,-0.231,0.666,0.388,0.0769,0.287
TCTGCTAGATCAGTTGGTCAGCTAACGAGCTGCC,-0.799,-0.667,-0.644,-0.256,-0.419,-1.77,-1.48,-1.49
CTACCAAGGTGAACAAGGTCGTGGATTACTATTC,2.22,2.24,1.63,0.592,2.7,3.64,2.18,1.27
GCTAGCAGGCCACTTGGGTCACTCAATGACGGGC,2.08,1.11,1.41,-0.454,0.892,1.67,0.36,0.24
TATACAGGGTCAAAGGCCAGAGTACGAATGTCGA,3.67,5.46,5.12,3.02,6.7,3.76,0.87,3.4
ATACCTAGGTGATCGTGAGGTCGTTGATACTAAC,1.49,1.58,0.568,0.641,1.51,3.15,2.51,3.13
ACAGACAGGTGATGCAGGTAACTCAGGCTATCAT,0.184,0.124,0.379,-0.176,0.354,0.549,-0.0382,-0.22
TCTAGCAAGCCAGAGGGTCACTCAAGAGGTACGG,2.11,1.94,1.39,-0.198,2.18,1.43,-0.484,0.431
CGTCAAAGTTCAAGTAAGGTAACGTAAAGCACGC,4.18,5.63,6.15,4.54,4.68,5.33,1.95,3.69
AGTCAAAGTTCAGAACGAGGTAACGTAAAGCACG,2.66,4.62,4.15,3.09,2.76,3.63,0.7,1.94

# — the supplement of paper PMC6555819
